Assay outcomes: PubChem, several laboratories
Compounds with a hit are over-represented: about 4.7% of the library has one in this group of screens.
TROY signal inh = TROY signaling inhibition; Q293 LMP1-TROYcd NF-kB luciferase reporter, 4 h; inhibition, % at 10 µM; 360,000 tested, 0.98% active;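 active means compounds whose plate-normalised and pattern-corrected inhibition of the luciferase reporter signal at the single screening dose is 50% or more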
EBV LMP1 NFkB = reduces LMP1-driven NF-kappaB luciferase signal | 350,000 tested, 0.69% active | inhibition, % at 12.5 µM | LMP1-induced NF-kappaB luciferase reporter cells, luminescence; in the data active means inhibition above about 41%; inconclusive means no clear call, values can overlap the other calls;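 further: 0% = neutral control wells and 100% = reference inhibitor control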
HSF1 activator = increases HSF-1 driven luciferase reporter signal; NIH3T3-HGL HSF-1 luciferase reporter, MG132, 8 h; 100% = twice DMSO control signal; activation, % at 9 µM; 300,000 tested, 1.7% active; AID 504408;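 active means mean replicate activation of at least 50% with a set share of replicates each reaching 50%; inconclusive means only one of those two conditions met; inactive means mean below 50% and too few replicates reaching it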;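 further: 0% = median of the neutral control wells and 100% = twice that signal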
HSP90 inh = blocks HSP90-mediated luciferase refolding in reticulocyte lysate; Rabbit reticulocyte lysate, luciferase refolding luminescence, 3 h; 290,000 tested, 0.91% active; inhibition, % at 5.6 µM;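 active means inhibition above the screen-wide mean plus 3 SD, computed separately per campaign, cut at about 16% in these data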;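 further: 0% = DMSO wells and 100% = 60 µM geldanamycin wells; inhibitors lower the luminescence because luciferase stays unfolded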
HSF1 inh = HSF1 inhibition; AID 2098; activity change, negative = inhibition, % at 7.5 µM (by protocol); 300,000 tested, 0.77% active; NIH3T3-HGL HSE-luciferase, MG132-induced, luminescence 8 h; hits give low values;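 active means more than half of replicate wells show activity change below -50%, luminescence cut by over half; inconclusive means some wells, but at most half, below -50%; inactive means no replicate well below -50%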;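 further: luciferase reports HSF-1 transcriptional activity via heat shock element; 0% = median of DMSO wells and -100% = zero luminescence signal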
TWEAK-Fn14 inh = blocks TWEAK-Fn14 interaction in a reporter cell assay | AID 1159606 | 360,000 tested, 2% active | inhibition, % at 10 µM | TWEAK-stimulated Fn14 reporter cells, luciferase luminescence, 8 h; in the data active means inhibition above about 50%
* = called active by the depositor; u = inconclusive; x = no result given.

SMILES	TROY signal inh	EBV LMP1 NFkB	HSF1 activator	HSP90 inh	HSF1 inh	TWEAK-Fn14 inh
COC(=O)c1cccc(NC(=O)c2ccc3c(c2)C(=O)N(C(C)(C)C)C3=O)c1	31.9	-0.8	7.5	-0.7	3.8	15.1
O=C(NCCCN1CCOCC1)c1ccccc1N1C(=O)[C@@H]2Cc3c([nH]c4ccccc34)C(c3ccccc3)N2C1=O (stereo not given in full)	-9.1	x	x	x	x	-5.7
CC(=O)N1N=C(c2ccc(Cl)cc2)CC1c1ccc([N+](=O)[O-])cc1 (stereo not given)	-15.0	-16.9	-3.7	-1.6	3.6	79.8*
Cc1noc(C)c1-c1ccc2ncnc(NCC3CCCCN3C)c2c1 (stereo not given)	6.4	18.4	x	x	x	6.4
COc1ccc(-c2nnc(SCC(=O)/C(C#N)=C(\C)N)o2)cc1	31.0	-2.2	80.7*	4.5	62.9	65.4*
COc1ccc2c(c1)CC/C(=C\c1ccc(OC)c(Cn3cccn3)c1)C2=O	43.5	-24.9	9.2	3.4	-5.8	58.7*
COCCOC(=O)C1=C(C)NC2=C(C(=O)CC(C)(C)C2)C1c1cc2c(cc1Br)OCO2 (stereo not given)	6.0	5.2	10.9	-2.2	5.6	59.6*
COc1ccc(/C=C(/NC(=O)c2ccccc2)C(=O)N/N=C/c2sccc2C)cc1	-16.7	-3.5	-1.7	-0.5	-7.5	-22.9
Cc1ccc(C2=NN(C(=S)Nc3ccccc3)C(c3ccco3)C2)cc1 (stereo not given)	56.8*	-69.7	60.6*	7.2	38.5	48.4
CCOC(=O)c1ccc(Nc2cnc3ccccc3n2)cc1	-80.4	-44.0	55.8*	-2.8	32.1	-24.7
COC(=O)c1ccc(-c2nc(-c3cccs3)no2)cc1	64.2*	23.6	x	5.1	x	92.1*
CCC(c1nnnn1-c1ccc2c(c1)OCCO2)N1CCN(c2ccc(C)cc2)CC1 (stereo not given)	21.4	x	x	x	x	39.0
COc1cc(/C=C/c2nc3ccccc3s2)cc(OC)c1O	27.2	6.7	32.2	5.5	-0.4	1.9
O=C(Nc1ccc(N2CCOCC2)cc1)c1cc(-c2ccncc2)nc2ccccc12	-3.1	-2.1	-62.9	-0.3	-51.9*	-12.9
C/C(=N\Nc1nc2c(s1)CCCC2)c1ccc(Cl)cc1	31.3	-41.6	-8.9	12.9	-12.5	54.7*
CCc1nc2ccc(C(=O)Nc3cccc(NS(C)(=O)=O)c3)cn2c1N(CC)Cc1cccc(Br)c1	30.4	x	x	x	x	22.5
O=C(Cc1ccc(Br)cc1)NC1CCCc2ccccc21 (stereo not given)	-4.1	-6.8	6.8	-0.2	1.7	-20.2
COc1ccc(OCCN2C(=O)c3ccccc3C2=O)cc1	-33.5	0.2	-61.8	-0.1	-55.5*	-27.1
CCCCOc1ccc(C(=O)Nc2ccc(N3CCN(C(C)=O)CC3)cc2)cc1	20.8	21.0	0.4	5.2	9.0	39.6
CSc1ccc(Cn2c(C)c(C(=O)NCCC#N)sc2=O)cc1	15.8	x	x	x	x	-7.1
CCCCCCCCN1C(=O)[C@H](CC(=O)NCc2ccccc2)C[C@@]2(C(=O)OC)CCCCC=C12	-15.4	x	x	x	x	20.8
COc1ccc(-c2ccc(C(=O)Nc3ccc(OC)nc3)c3occc23)c(C)c1	16.7	x	x	x	x	38.8
Cc1ccc(-c2cn(-c3ccccc3)c(SCC(=O)NC3CCS(=O)(=O)C3)n2)cc1C (stereo not given)	51.9*	-38.3	-30.7	0.4	-14.6	20.2
COc1ccc(C=C2CCc3ccccc3C2=O)cc1	61.3*	x	x	x	x	93.8*
O=C(Nc1cccc(C(F)(F)F)c1)Nc1ccc(N2CCCC2)c(S(=O)(=O)Nc2ccccc2Cl)c1	40.5	22.3	0.8	-0.3	10.2	80.3*
SMILES	TROY signal inh	EBV LMP1 NFkB	HSF1 activator	HSP90 inh	HSF1 inh	TWEAK-Fn14 inh
CCCCN(C=O)c1c(CC)nc2c(OCCn3cccc3)cccn12	-1.8	x	x	x	x	-3.3
Nc1nn(-c2cccc(F)n2)cc1-c1ccccc1	-28.0	-40.7	61.6*	6.7	39.2	5.4
COc1ccc(-c2csc(C3=C(O)CN(Cc4ccc(Cl)cc4)C3=N)n2)cc1OC	15.6	12.8	-3.6	2.9	-0.7	-10.1
Cc1nnc(N/N=C/c2cccc(OCc3ccc(Cl)c(Cl)c3)c2)n1N	-47.2	-4.4	128.5*	8.1	83.4	14.8
CCc1nc2c(OCCC3CCCCC3)cccn2c1N(C=O)Cc1ccc(OC)cc1	6.7	x	x	x	x	5.6
Cc1ccc(/C=C/c2nc3ccccc3c(=O)[nH]2)cc1	51.5*	45.0*	-18.0	14.1	-25.2	74.9*
COc1ccc(C(=O)N2CCCCC2c2cc(C(=O)Nc3cccc(C#N)c3)no2)cc1 (stereo not given)	-6.9	x	x	x	x	8.8
CCOc1ccccc1NC(=O)c1nc(S(=O)(=O)Cc2ccccc2)ncc1Cl	74.8*	-30.3	-83.0	3.9	-82.7*	74.0*
Cc1cccc(-n2ncc3c(NCc4cccnc4)ncnc32)c1	-38.4	-26.5	31.2	x	25.0	3.8
CN(C(=O)COC(=O)COc1ccc2ccccc2c1)c1ccccc1	-29.1	-8.1	x	x	x	11.0
C=Cc1cccc(NC(=O)COc2ccccc2)c1	-71.2	-5.9	57.0*	-2.6	23.0	-33.1
CCOC1(OCC)OC(c2ccccc2)=C(C#N)C(C=Cc2ccccc2)C1(OCC)OCC (stereo not given)	-4.3	-24.8	x	x	x	28.9
Fc1ccc(-n2cc(CNCCc3ccccn3)c(-c3ccccc3Cl)n2)cc1	1.2	5.4	-65.5	2.8	-52.5*	10.9
CSc1ncccc1C(=O)OCC(=O)c1ccccc1Br	-54.8	-2.4	54.0*	-1.1	6.8	-37.0
Cc1ccc(NC2=C/C(=N\S(=O)(=O)c3cccs3)c3ccccc3C2=O)c(C)c1	69.2*	95.0*	-95.3	26.4*	-95.3*	94.8*
COc1ccc([C@H]2C[C@H](O)[C@@H](n3cc(-c4ccc(F)cc4)nn3)CN2C(=O)c2cccs2)cc1	-4.0	-0.1	x	x	x	-8.1
O=C(NCCN1CCOCC1)c1ccc(Cl)c(Cl)c1	1.7	-5.2	9.8	-0.1	-1.4	1.6
CCCN(CCC)CCNC(=O)C1CCCN(S(=O)(=O)c2ccc3c(c2)oc(=O)n3C)C1 (stereo not given)	-9.8	-1.3	-1.7	0.9	3.9	10.4
COc1ccc(/C=N/NC(=O)c2nn(-c3ccc(Cl)cc3)c(=O)c3c(N)scc23)cc1	-22.3	-0.5	36.1	5.1	6.5	12.1
CCN1CCCC1CNC(=O)c1cc2c(C)nc3ccccc3c2o1 (stereo not given)	6.5	-22.1	-0.2	-3.1	-9.3	-15.7
Cn1nnnc1Sc1ncnc2scc(-c3ccc(Br)cc3)c12	60.4*	15.3	x	x	x	88.1*
CC#CCOCC1CNC(=O)O1 (stereo not given)	1.8	3.3	x	x	x	-6.4
N#Cc1c(N2CCN(c3ccc([N+](=O)[O-])cc3)CC2)[n+](=O)c2ccc(Cl)cc2n1[O-]	-6.4	19.0	x	x	x	44.5
O=S1(=O)CC(N2CCC(c3ccccc3)CC2)CN1Cc1ccc(F)cc1 (stereo not given)	16.4	x	x	x	x	-10.1
COc1ccc(C2NC(=O)NC(C)=C2C(=O)OC2CCCCC2)cc1 (stereo not given)	6.0	-3.9	x	x	x	-5.3
